Most compounds without a hit are left out; they make up all but 19% or so of the library.
IL-1B inflam inh: inflammasome signaling inhibition, IL-1 beta readout; actives 4.7% (n = 360,000); AID 743279; activity change, % at 57.5 µM; THP-1 LPS/ATP IL-1B secretion, AlphaLISA, 16 h; stronger effect = lower value; in the data active = activity change below about -50%; inconclusive = mostly about -30% to -49%
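THP-1 cells pretreated 1 hr with compounds (up to 57.5 uM final), then stimulated with LPS (250 ng/mL final) plus ATP (1.25 mM final); secreted IL-1B measured by AlphaLISA after 16 hr, decreased signal indicating inhibition.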
TDP1 cell CPT: DT40-hTDP1 cell growth loss with CPT. chicken DT40 Tdp1-/-;hTDP1 cells + 20 nM CPT, ATP luminescence, 48 h. Potency, µM (top dose mostly 46.2 µM), usual class: inhibitors. actives 12% (n = 420,000). AID 686979; also: nearly all actives have a fitted effect of over 55% in size
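Cell growth measured by CellTiter-Glo luminescence after a minimum 48 h, 37 C compound exposure with 20 nM CPT in Tdp1-knockout DT40 cells stably expressing hTDP1, seeded 400/well; qHTS titration format.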
DT40 TDP1 no CPT: qHTS for Inhibitors of human tyrosyl-DNA phosphodiesterase 1 (TDP1): qHTS in cells in absence of CPT; DT40 Tdp1-/- hTDP1 cells, no CPT, ATP luminescence, 48 h; Potency, µM (titrated, usually from 46.2 µM), most hits filed as inhibitors; actives 15% (n = 420,000); AID 686978, 2013; also: nearly all actives have a fitted effect of over 55% in size
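Cells were dispensed at 400 per well, compounds added by pin tool, plates incubated ≥48 hr at 37 °C, then CellTiter-Glo added for 30 min at room temperature before luminescence reading. Line: DT40 Tdp1-/- complemented with hTDP1; camptothecin omitted.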
MCF10A rereplic: induces DNA re-replication in MCF 10a normal breast cells. MCF 10A DNA re-replication, Hoechst nuclear intensity, 48 h. Potency, µM (series often up to 46.1 µM), most hits filed as activators. actives 2.9% (n = 350,000). AID 624296; also: nearly all actives have a fitted effect of over 50% in size
SW480 rereplic: DNA re-replication induction in SW480 cells. SW480 DNA re-replication, Hoechst DNA content imaging, 48 h. Potency, µM (series often up to 46.1 µM), most hits filed as activators. actives 1.8% (n = 340,000). AID 624297; also: nearly all actives have a fitted effect of over 55% in size
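First, 250 cells per well were seeded. Next, compound or vehicle (23 nL) was pinned in, plates sat 48 hr at 37 C. Finally Hoechst was added for 40 min before fluorescence scanning.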
BCR signal inh: inhibitors of chronic active B-cell receptor signaling; ABC-DLBCL IkBa-CBG/CBR reporter, luminescence ratio, 4 h; Potency, µM (series often up to 46.1 µM), usual class: inhibitors; actives 0.05% (n = 340,000); active = well fitted inhibition curve with a large enough effect in the signal ratio, with a control signal flat, not every such curve was filed as active; inconclusive = small, poorly fitted or top-dose-only effect, or effect the other way, or a change in a side signal; the % refers to the signal ratio
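Concentration-response series (up to 46 uM) were applied to TMD8 dual-reporter cells for 4 h at 37C with doxycycline. Green/red ratio, after filter-overlap correction, defined %Activity; red signal alone was normalised to basal cells and zero luminescence.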
Large screens that a line does not name were inactive. Unless noted, calls follow the shape of the dose curve; as a rule, active = well fitted curve in the direction sought with a large enough effect; inconclusive = small, poorly fitted or top-dose-only effect, or another doubt; inactive = no such curve, though single readings can be large; an effect the other way counts as inactive or inconclusive.

COCc1nc2ccccc2n1Cc1ccc(C(C)(C)C)cc1	TDP1 cell CPT 20.6µM, DT40 TDP1 no CPT 25.9µM (no result: IL-1B inflam inh, MCF10A rereplic, SW480 rereplic)
O=[N+]([O-])c1ccc(O)c(N=Cc2sc3ccccc3c2O)c1	TDP1 cell CPT 20.6µM, DT40 TDP1 no CPT 11.6µM, SW480 rereplic inconclusive, BCR signal inh inconclusive
C[C@H]1CN([C@@H](C)CO)C(=O)Cc2cc(NC(=O)CCN3CCOCC3)ccc2O[C@@H]1CN(C)Cc1ccc(Oc2ccccc2)cc1	TDP1 cell CPT 23µM, DT40 TDP1 no CPT 23µM, MCF10A rereplic inconclusive, SW480 rereplic inconclusive
CCC(Sc1nc2cc(OC)c(OC)cc2c(=O)n1Cc1ccc(Cl)cc1)C(=O)NCCOC (stereo not given)	none (no result: IL-1B inflam inh, MCF10A rereplic, SW480 rereplic)
Cc1ccc(-n2nc3c([n+]2[O-])CCc2c-3no[n+]2[O-])cc1	IL-1B inflam inh -78, TDP1 cell CPT inconclusive, DT40 TDP1 no CPT 16µM, SW480 rereplic inconclusive
CC1=C([N+](=O)[O-])C(c2cccc(Br)c2)C2=C(N1)c1ccccc1C2=O (stereo not given)	IL-1B inflam inh -63, TDP1 cell CPT 1µM, DT40 TDP1 no CPT 1.8µM, MCF10A rereplic inconclusive, SW480 rereplic 0.65µM, BCR signal inh inconclusive
COc1ccc(N2CC(C(=O)N(CC(C)C)c3c(N)n(Cc4ccccc4)c(=O)[nH]c3=O)CC2=O)c(OC)c1 (stereo not given)	none
C=CC[C@@H](Cc1ccc(F)cc1)C(=O)OC[C@@H]1CCCN1C(=O)[C@H](CC=C)CC(=O)N[C@H](CO)Cc1ccccc1	IL-1B inflam inh -70, TDP1 cell CPT inconclusive, DT40 TDP1 no CPT 18µM, MCF10A rereplic inconclusive, BCR signal inh inconclusive
COc1ccccc1C1CN(Cc2cccn2-c2ncccn2)Cc2ccccc2O1 (stereo not given)	none (no result: IL-1B inflam inh, MCF10A rereplic, SW480 rereplic, BCR signal inh)
O=C1S/C(=C\C=C\c2ccco2)C(=O)N1c1ccccc1	IL-1B inflam inh -78, TDP1 cell CPT inconclusive, DT40 TDP1 no CPT 23µM, MCF10A rereplic inconclusive, SW480 rereplic inconclusive, BCR signal inh inconclusive
CCSC1=C(C#N)C2(CCCC2)C(C#N)=C(N)N1	TDP1 cell CPT 7.31µM, DT40 TDP1 no CPT 16.4µM, MCF10A rereplic inconclusive, SW480 rereplic inconclusive, BCR signal inh inconclusive
Cc1ccc(CSc2nc3ccccc3c(=O)n2CCCC(=O)NCc2ccco2)cc1	TDP1 cell CPT inconclusive, DT40 TDP1 no CPT 12µM
Oc1ccccc1-c1cc(C(F)(F)C(F)F)nc(-c2ccccc2)n1	MCF10A rereplic inconclusive
CCOC(=O)c1ccc(NS(=O)(=O)c2c(N)n(C)c(=O)n(C)c2=O)cc1	TDP1 cell CPT 16µM, DT40 TDP1 no CPT inconclusive, MCF10A rereplic inconclusive (no result: BCR signal inh)
O=C(c1ccc(F)c(F)c1)N1CCOc2ccc(CN3CCN(Cc4ccccn4)CC3)cc2C1	none (no result: IL-1B inflam inh, MCF10A rereplic, SW480 rereplic, BCR signal inh)
Cc1ccc(OCc2nnc(-c3ccc(Cl)cc3)o2)cc1	none (no result: BCR signal inh)
Cc1oc2cc3oc(=O)c(CCC(=O)NCc4ccccn4)c(C)c3cc2c1C	TDP1 cell CPT inconclusive
Cc1ccccc1C(=O)Nc1nnc(SCc2cc(=O)n3ccccc3n2)s1	none (no result: IL-1B inflam inh, MCF10A rereplic, SW480 rereplic, BCR signal inh)
Clc1cc(Cl)cc(C2=NCCC(c3ccccc3)O2)c1 (stereo not given)	none (no result: IL-1B inflam inh, TDP1 cell CPT, DT40 TDP1 no CPT)
CCOc1ccc(-c2nc(C#N)c(NCc3ccco3)o2)cc1	IL-1B inflam inh inconclusive, TDP1 cell CPT 21µM, DT40 TDP1 no CPT inconclusive
Cc1ccc(OCCn2c(CCCO)nc3ccccc32)cc1	TDP1 cell CPT inconclusive, DT40 TDP1 no CPT inconclusive (no result: BCR signal inh)
CCOC(=O)c1c(C)n(C)c2ccc(OCC(O)CN3C(=O)c4ccccc4S3(=O)=O)cc12 (stereo not given)	TDP1 cell CPT 16µM, DT40 TDP1 no CPT 16µM
COc1ccccc1C(CNc1ncnc2sc(C)c(C)c12)N(C)C (stereo not given)	TDP1 cell CPT inconclusive, DT40 TDP1 no CPT 21µM, MCF10A rereplic inconclusive, SW480 rereplic inconclusive, BCR signal inh inconclusive
Cc1c(C(=O)NCc2ccccc2)c(-c2ccccc2)nn1-c1ccccc1	TDP1 cell CPT 23.1µM, DT40 TDP1 no CPT inconclusive, MCF10A rereplic inconclusive, BCR signal inh inconclusive
CCOC(=O)C1CCN(C(=O)c2ccc(NS(=O)(=O)c3ccc(F)cc3C)cc2)CC1	IL-1B inflam inh -97, DT40 TDP1 no CPT inconclusive

Source: PubChem BioAssay
